Inconclusive results are not listed. Activity calls are given as the source filed them. No stated cut-off is given here; in the data, active means toxicity enhancement factor above about 0.054; inconclusive means between about 0.00067 and that limit; inactive means weaker than that.
Assay: reversers of MRP drug resistance, dose response, cell-based (AID 741)
Details: MRP-overexpressing cells, viability with/without cytotoxic drug; slope difference: measured here: slope difference tox minus reversal, stronger effect = higher value; toxicity enhancement factor: stronger effect = higher value; viability: measured here: viability series, compound alone, at 10 µM, stronger effect = lower value

Structure (SMILES) | slope difference | toxicity enhancement factor | viability [%]
CCN(CC)C(=O)CSc1nc2c(sc(=S)n2-c2ccccc2)c(=O)n1Cc1ccco1 | 3.95 | 0.0846 (active) | 87.8
O=C(NCCCn1ccnc1)c1sc2cccc(F)c2c1Cl | -0.0975 | -0.001 (inactive) | 96.9
CCCCCC(O)c1cccc(OCc2ccc3ccccc3n2)c1 (stereo unspecified) | -0.009 | -0.0001 (inactive) | 102
COc1ccccc1Nc1nc(N)nc(CN2CCOCC2)n1 | -0.589 | -0.0058 (inactive) | 98.2
CC(C(=O)O)c1cccc(C(=O)c2ccccc2)c1 (stereo unspecified) | -1.03 | -0.0105 (inactive) | 92.4
COc1ccc(Cl)cc1C(=O)Nc1ccccc1N1CCN(C(=O)C(C)C)CC1 | -0.352 | -0.0048 (inactive) | 75.7
CCN(C(=O)c1cn(C)c(=O)c2cc(OC)c(OC)cc12)c1cc(OC)ccc1OC | 4.18 | 0.129 (active) | 77.9
Cc1cccc(OCc2nnc(SCC(=O)c3ccccc3)o2)c1 | -0.739 | -0.007 (inactive) | 97.4
CCOC(=O)c1c(C)[nH]c(N=Nc2ccc(C)cc2)c1C | -0.597 | -0.006 (inactive) | 98.7
COC(=O)Nc1ccc(S(=O)(=O)Nc2ccc(O)cc2)cc1 | -0.156 | -0.0016 (inactive) | 90.5
c1ccc2sc(N3CN(CCN4CCOCC4)CN(c4nc5ccccc5s4)C3)nc2c1 | -1.81 | -0.0158 (inactive) | 104
CC(C)(C)C(=O)[C@@H]1[C@@H]2C(=O)N(C3CCCCC3)C(=O)[C@@H]2[C@H]2c3ccccc3C=CN12 | 2.83 | 0.061 (active) | 85.2

Reference: PubChem BioAssay AID741 (SRMLSC, 2007)
